Several values for one entry are separate records, joined by “and”; a condition that tells them apart may be missing. Identical values can stand only once. About 290 (0.85%) of roughly 34,000 compounds showed an effect of 50% or more. The entries come from a sample that favours strong results as a whole.

The subject of this assay is Plasmodium falciparum. Briefly: Plasmodium falciparum sporozoite viability assay. In kind it is functional, organism-based. The arrangement: scale not given: in the data most compounds retested in dose-response had high values.

Take `Cl.Clc1ccccc1CN1CCc2nc(C3CCCNC3)ncc2C1` (stereo not given): the “Percent Effect” value was 2.109%.

Turning to `Cc1cc(C(=O)N2CCN(c3ncc4c(n3)CCOC4)CC2)sc1C`, the “Percent Effect” value was -7.443%.

As for `CN1CCOC(C(=O)Nc2ccc3c(c2)nc(C2CC2)n3C)C1` (stereo not given), for the setting “10 mM as filed; unlikely as a test dose”, the “Percent Effect” value was -13.44% and -13.85%.

As to `Nc1nc2c(c3c1C(=O)NC3=O)CCC2`, under “10 mM as filed; unlikely as a test dose”, the “Percent Effect” value is 75.96% and 84.59%.

With `COCCOCC(=O)Nc1ccc(C)cc1F`, the “Percent Effect” value is -13.64%.

With `c1ccc(-c2nnc(N3CCCC4(CCOC4)C3)s2)cc1` (stereo not given), the “Percent Effect” value (10 mM as filed; unlikely as a test dose) was 67.59% and 93.8% and 88.49%.

As to `Cc1ccsc1-c1cccc(-c2ccn(CC3CCNC3)n2)c1` (stereo not given), for the setting “10 mM as filed; unlikely as a test dose”, the “Percent Effect” value was 75.23% and 72.27% and 75.29%.

Take `NC(=O)c1cn[nH]c1C1CCCN1C(=O)c1ccccc1` (stereo not given): the “Percent Effect” value is -3.133%.

With `COCC(=O)N1CCCC(C)(c2nncn2C)C1` (stereo not given), the “Percent Effect” value is 4.813%.

On to `CN1CCCc2cc(CNC(=O)c3cc[n+]([O-])cc3)ccc21`, for which the “Percent Effect” value was 8.46%.

In the case of `CC(C)c1n[nH]c(C2CN(C(=O)c3cn4ccccc4n3)CCO2)n1` (stereo not given), the “Percent Effect” value was -4.937%.

With `Fc1ccc(-c2noc([C@@H]3Cc4nc[nH]c4CN3)n2)cc1`, the “Percent Effect” value (10 mM as filed; unlikely as a test dose) was 27.52% and 35.27%.

For `CC(C)Cc1nc(CO)n(-c2ccc3c(c2)OCCO3)n1`, the “Percent Effect” value (10 mM as filed; unlikely as a test dose) is 46.72% and 37.75%.

In the case of `CCn1c(N)nc2cc(C(=O)NCCNc3ncccc3C)cnc21`, the “Percent Effect” value (10 mM as filed; unlikely as a test dose) is -11.01% and -17.43%.

With `Cc1nc(C)n(CC2CCCN(CCOc3ccccc3C#N)C2)n1` (stereo not given), the “Percent Effect” value was 12.74%.

In the case of `CCCNC(=O)c1ncn2c1CN(CC(C)C)S(=O)(=O)c1ccccc1-2`, the “Percent Effect” value is 20.71%.

Turning to `CCc1ncc(CN(C)C2CCN(C(C)C)CC2)cn1.O=C(O)CC(O)(CC(=O)O)C(=O)O`, the “Percent Effect” value is 7.243%.

On to `Cc1ccc(-c2nc(CN3CCCC3Cn3cc(C)cn3)no2)cc1` (stereo not given), for which the “Percent Effect” value is reported as -11.03%.

For the molecule `CCNCc1ccc(OCc2ccc3c(c2)OCCO3)cc1.Cl`, the “Percent Effect” value (10 mM as filed; unlikely as a test dose) is -24.62% and -4.131%.

Take `CN1CCN(c2ccc(NS(=O)(=O)c3ccc(Br)s3)cc2C(=O)O)CC1`: the “Percent Effect” value was 4.745%.

Take `Cc1ccc(CN2CCCC(c3cncc(C)n3)C2)cn1` (stereo not given): the “Percent Effect” value was 7.699%.

With `COc1ccc(CN(Cc2ccccn2)Cc2cncn2C)cc1.O=C(O)CC(O)(CC(=O)O)C(=O)O`, the “Percent Effect” value is reported as 3.185%.

Take `COc1ccccc1CNC(=O)CNCCn1cc(C)cn1`: the “Percent Effect” value is 7.81%.

Take `OCC(CO)N1CCCC(Cc2cnc(Nc3ccccn3)cn2)C1` (stereo not given): the “Percent Effect” value turned out to be 3.086%.

Take `CC(NCC(=O)NCC(=O)Nc1ccc(F)cc1)c1cccs1` (stereo not given): the “Percent Effect” value is 0.1791%.

Consider `O=C(c1ccc(C2CCCO2)s1)N1Cc2ccccc2C1` (stereo not given), for which the “Percent Effect” value (10 mM as filed; unlikely as a test dose) was -3.474% and -5.294% and -6.784%.

Turning to `Cn1ccnc1C(=O)N[C@@H]1CN(Cc2ccoc2)[C@@H]2CCCO[C@@H]21.O=C(O)C(F)(F)F`, the “Percent Effect” value is reported as 4.904%.

Take `Cc1cnn(CC2CCCN2CC(=O)Nc2nc(C)cs2)c1` (stereo not given): the “Percent Effect” value worked out at 7.289%.

Take `CCOCC1CCCN(C(=O)NCc2ccc(-c3ccn[nH]3)cc2)C1` (stereo not given): the “Percent Effect” value is on record as 14.81%.

For `O=C(c1ccncc1)N1CCc2[nH]nc(Nc3ccccc3)c2C1`, the “Percent Effect” value turned out to be -2.217%.

With `CC(C)c1n[nH]c(C2CN(C(=O)c3cc(C4CC4)on3)CCO2)n1` (stereo not given), the “Percent Effect” value worked out at -9.758%.

As for `c1ccc(OCCN2CCC(c3nnc(-c4cccnc4)o3)CC2)cc1`, the “Percent Effect” value was -3.337%.

Take `O=C(Cn1cnc2cc3c(cc21)OCCCO3)NC1CCCCC1`: the “Percent Effect” value (10 mM as filed; unlikely as a test dose) was 58.19% and 56.08% and 47.01%.

As for `Cc1cc(C(=O)O)cc(S(=O)(=O)Nc2ccc3c(c2)OCCCO3)c1C`, for the setting “10 mM as filed; unlikely as a test dose”, the “Percent Effect” value is 3.546% and -0.5757% and 17.55%.

Take `c1cnc(-c2nc(CN3CCN(CC4CC4)CC3)cs2)nc1`: the “Percent Effect” value (10 mM as filed; unlikely as a test dose) is 84.72% and 73.85% and 60.32%.

Regarding `O=C(Cc1ccc(F)cc1)N1CCn2c(Cn3cncn3)cnc2C1`, the “Percent Effect” value came to 8.505%.

Take `Cc1nn2c(N3CCC(O)CC3)cc(-c3ccccc3)nc2c1C`: the “Percent Effect” value was -9.448%.

In the case of `COCCNC(=O)C1(CCCc2cccnc2)CCCN1C` (stereo not given), the “Percent Effect” value is on record as 16.89%.

As to `CC(NCc1ccccc1Cl)c1ccc2[nH]c(=O)[nH]c2c1` (stereo not given), the “Percent Effect” value is 4.238%.

For `Cc1nn(C)c(C)c1-c1cnc(C2CCCN(C)C2)cn1` (stereo not given), the “Percent Effect” value (10 mM as filed; unlikely as a test dose) was -21.75% and -20.87% and 0.3933%.

Regarding `CC(C)n1nc2c(cc1=O)CN(c1nc3ccccc3s1)CC2`, the “Percent Effect” value (10 mM as filed; unlikely as a test dose) was 66.67% and 52.43% and 41.91%.

On to `Cc1cn2c(n1)C(CNCC1=Cc3ccccc3OC1)CCC2` (stereo not given), for which the “Percent Effect” value (10 mM as filed; unlikely as a test dose) is 102.3% and 118.3% and 103.2%.

Turning to `C(=C\c1ccc(CN2CCCC2)cn1)/c1ccccc1`, the “Percent Effect” value (10 mM as filed; unlikely as a test dose) was 78.68% and 64.66%.

With `CCN(CC)Cc1ccc(C(=O)N2CCCC2Cn2cccn2)o1` (stereo not given), the “Percent Effect” value was -5.987%.

As to `Cc1ccc(Nc2nccc(C3CCN(CC(N)=O)C3)n2)nc1` (stereo not given), for the setting “10 mM as filed; unlikely as a test dose”, the “Percent Effect” value is 101.9% and 103.5% and 87.92%.

For `CCn1c(N)nc2cc(C(=O)NCCc3nnc(C)s3)cnc21`, the “Percent Effect” value (10 mM as filed; unlikely as a test dose) was -8.165% and -11.66%.

With `CN(C)CCN1Cc2ncn(C)c2C(COCC(=O)N(C)C)C1` (stereo not given), the “Percent Effect” value is 10.44%.

For the molecule `CCN1CC[C@@H]2OC[C@H](C(=O)NCc3cccs3)C[C@@H]2C1`, the “Percent Effect” value is listed as 18.4%.

On to `O=C(c1cc(-c2cccnc2)[nH]n1)N1CCCC(c2cnccn2)C1` (stereo not given), for which the “Percent Effect” value is recorded as 12.79%.

`O=C(O)C(F)(F)F.O=C(c1ccncc1F)N1CC2CC1(C(=O)N1CCCC1)C2`: the “Percent Effect” value is recorded as -2.014%.

In the case of `O=C(O)C(F)(F)F.O=C(O)C(F)(F)F.c1ccc(NCc2cnc3n2CCN(CC2CCOC2)CC3)nc1` (stereo not given), the “Percent Effect” value amounted to -7.491%.

In the case of `O=C(O)C(F)(F)F.O=C(c1ccccc1)N1CCCC2(CCN2Cc2cccc(F)c2)C1` (stereo not given), the “Percent Effect” value is listed as 4.203%.

As to `Cc1ccc2c(c1)C(=O)NCC1(CCN(C(=O)c3cc(C)no3)CC1)O2`, the “Percent Effect” value is reported as 21.42%.

For the molecule `CC(=O)N1CCC(C(=O)c2cnn(-c3ccccc3)c2N)C1` (stereo not given), the “Percent Effect” value is reported as -4.265%.

In the case of `Cc1cccc(CN2C[C@@H]3CN(C(=O)C4CC=CC4)C[C@@H]3C2=O)n1`, the “Percent Effect” value is reported as -3.24%.

Consider `CCc1nc(CC(=O)N2CCCCC2Cn2cccn2)cs1` (stereo not given), for which the “Percent Effect” value was 3.352%.

`CS(=O)(=O)NC1CCN(C(=O)NCCc2ccccn2)CC1`: the “Percent Effect” value is -4.021%.

In the case of `CCn1ncc2c1CCCC2NCc1csc(COC)n1` (stereo not given), the “Percent Effect” value (10 mM as filed; unlikely as a test dose) is -19.65% and -19.45%.

Turning to `CCC(CC)c1nnc(NC(=O)N2CCC(C(N)=O)CC2)s1`, the “Percent Effect” value (10 mM as filed; unlikely as a test dose) was -8.76% and -13.24%.

Turning to `Cc1ccc(-c2nccn2-c2ccc(OC3CCN(C)CC3)cc2)o1`, under “10 mM as filed; unlikely as a test dose”, the “Percent Effect” value was 49.42% and 35.94%.

On to `Cc1cnn(CCC(=O)NS(=O)(=O)N2CCc3ccccc32)c1`, for which the “Percent Effect” value (10 mM as filed; unlikely as a test dose) is -13.26% and -21.53% and -23.4%.

With `Cc1ccc(NC2CCN(C(=O)c3cnn(C(C)(C)C)c3)CC2)nn1`, the “Percent Effect” value amounted to -0.1023%.

Regarding `Cc1nc(CC(=O)N2CCC(c3nn(C)c4ncccc34)CC2)cs1.Cl`, the “Percent Effect” value worked out at 3.729%.

With `COc1ccc(CN(C)c2ccc(-c3nccn3C)nn2)cc1OC`, the “Percent Effect” value (10 mM as filed; unlikely as a test dose) was 63.95% and 77.57%.

With `Cc1nc(C(=O)NCc2ccccn2)cc(C2CCCN2)n1` (stereo not given), the “Percent Effect” value is reported as 15.86%.

For the molecule `Cn1cc(-c2nc(CN3CCc4c(ncn4C)C3)cs2)cn1`, for the setting “10 mM as filed; unlikely as a test dose”, the “Percent Effect” value is 16.12% and 15.46% and 16.04%.

As to `O=C1CCCN1CCCC(=O)N1CCCC(c2ccn[nH]2)C1` (stereo not given), the “Percent Effect” value was 5.64%.

`CC(Nc1nccc(CCC(F)(F)F)n1)c1nc(-c2ccccn2)no1` (stereo not given): the “Percent Effect” value (10 mM as filed; unlikely as a test dose) was 60.54% and 52.08%.

Regarding `Cc1nc(NCc2cccc(F)c2)cc(C2CCNCC2)n1.Cl`, the “Percent Effect” value was found to be 0.8951%.

Consider `Cc1cc(C)nc(N2CCC(CNC(=O)c3ccccn3)CC2)n1`, for which the “Percent Effect” value is reported as 1.904%.

Consider `O=C(Nc1cccnc1)[C@H]1C[C@H]2OCC[C@H]2N(C(=O)c2ccsc2)C1.O=C(O)C(F)(F)F`, for which the “Percent Effect” value was -9.732%.

With `CN(Cc1noc(C2CC2)n1)C1CCN(CC(=O)N2CCOCC2)C1` (stereo not given), the “Percent Effect” value was 4.316%.

As to `Cc1nc[nH]c1CN1CCCC12CCN(c1nc3ccccc3s1)CC2`, for the setting “10 mM as filed; unlikely as a test dose”, the “Percent Effect” value was 73.34% and 82.13%.

Consider `Cc1cncnc1C1CCN(CC2CC2)CC1`, for which the “Percent Effect” value amounted to 1.471%.

For `CNC(=O)CC1CC2(CCN(S(C)(=O)=O)CC2)c2ccccc21` (stereo not given), the “Percent Effect” value came to -20.92%.
